This passage reports Percent Effect results from ChEMBL document CHEMBL3988442, “University of Dundee, Small-Polar-MMV Screening Library” (2021).

Parameters in all cases: scale not given: direction of the effect not stated beside the values
In assay [1] the target is Protein translocase subunit SecA (Escherichia coli (strain K12)) (UniProt P10408). Kind of assay: Assay to Identify E. coli SecA ATPase Inhibitors. The format is functional. To be noted: 30 µM.
Assay [2] addresses T1, Ubiquitin-activating enzyme e1, putative (Leishmania donovani (strain BPK282A1)) (UniProt E9BSI1).
T1 sequence (whole entry): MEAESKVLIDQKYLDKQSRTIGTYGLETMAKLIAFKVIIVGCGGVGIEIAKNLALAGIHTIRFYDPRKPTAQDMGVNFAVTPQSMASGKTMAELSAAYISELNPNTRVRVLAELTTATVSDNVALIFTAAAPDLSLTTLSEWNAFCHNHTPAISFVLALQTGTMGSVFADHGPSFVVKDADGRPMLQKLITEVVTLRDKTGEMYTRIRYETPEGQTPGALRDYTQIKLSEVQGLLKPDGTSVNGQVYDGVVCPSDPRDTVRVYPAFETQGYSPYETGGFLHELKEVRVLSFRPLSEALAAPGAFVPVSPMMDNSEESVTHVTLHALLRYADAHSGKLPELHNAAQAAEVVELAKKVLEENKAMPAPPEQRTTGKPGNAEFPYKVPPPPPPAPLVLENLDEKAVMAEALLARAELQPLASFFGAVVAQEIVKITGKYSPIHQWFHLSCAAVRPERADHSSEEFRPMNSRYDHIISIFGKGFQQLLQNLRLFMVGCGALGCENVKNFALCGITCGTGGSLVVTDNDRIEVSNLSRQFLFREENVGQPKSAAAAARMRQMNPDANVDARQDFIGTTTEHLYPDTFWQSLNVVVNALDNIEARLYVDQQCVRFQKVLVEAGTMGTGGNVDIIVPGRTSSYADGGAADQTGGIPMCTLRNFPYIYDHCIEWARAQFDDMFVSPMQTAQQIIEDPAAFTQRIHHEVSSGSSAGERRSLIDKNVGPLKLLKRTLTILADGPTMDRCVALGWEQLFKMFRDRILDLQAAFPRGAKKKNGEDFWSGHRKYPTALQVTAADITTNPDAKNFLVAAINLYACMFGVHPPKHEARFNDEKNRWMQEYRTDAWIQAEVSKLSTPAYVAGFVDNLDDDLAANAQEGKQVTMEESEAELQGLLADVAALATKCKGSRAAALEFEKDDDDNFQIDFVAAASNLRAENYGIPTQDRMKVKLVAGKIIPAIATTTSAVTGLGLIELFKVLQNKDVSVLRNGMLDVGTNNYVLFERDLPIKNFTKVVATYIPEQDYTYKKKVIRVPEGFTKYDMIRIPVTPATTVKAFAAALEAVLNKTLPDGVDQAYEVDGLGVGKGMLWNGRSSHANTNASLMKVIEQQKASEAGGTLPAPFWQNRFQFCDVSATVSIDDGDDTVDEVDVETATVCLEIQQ
Kind of assay: Leishmania donovani Ubiquitin Activating Enzyme (LdE1). The format is functional. As to conditions: 30 µM.

Assay [3] has as its target AMP-activated protein kinase, AMPK (Homo sapiens) (UniProt P54646+O43741+P54619+Q9UGJ0+Q9Y478+Q13131+Q9UGI9). In words: AMP-dependent Kinase enzyme assay. An in vitro enzyme assay that detects ADP turnover that is directly proportional to AMPK activity. This uses naive AMPK that is activated during the assay with MK-8722. Type of assay: functional. As to conditions: 30 µM.

Assay [4] concerns the target Sialic acid-binding Ig-like lectin 9 (Homo sapiens) (UniProt Q9Y336). In words: Hs-Siglec9 ALPHAscreen SOP 20170721. As to conditions: 10 µM.
Another assay has as its system Trypanosoma cruzi. Kind of assay: Trypanosoma cruzi phosphomannomutase and mannose-1-phosphate guanylyltransferase assay. Type of assay: functional. As to conditions: 10 µM.
Assay [5] addresses T2, Arginase-2, mitochondrial (Homo sapiens) (UniProt P78540).
T2 sequence (whole entry): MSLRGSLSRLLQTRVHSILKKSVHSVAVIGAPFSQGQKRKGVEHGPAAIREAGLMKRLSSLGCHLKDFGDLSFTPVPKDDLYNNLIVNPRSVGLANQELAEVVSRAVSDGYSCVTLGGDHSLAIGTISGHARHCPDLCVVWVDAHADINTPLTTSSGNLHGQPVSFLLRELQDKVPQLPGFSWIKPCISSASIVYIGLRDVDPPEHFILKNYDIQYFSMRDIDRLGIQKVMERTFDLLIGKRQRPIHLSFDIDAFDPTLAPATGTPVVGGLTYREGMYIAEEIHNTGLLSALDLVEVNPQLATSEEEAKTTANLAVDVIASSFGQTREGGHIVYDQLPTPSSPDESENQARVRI
Kind of assay: in vitro enzyme assay to detect the production of urea directly proportional to the activity of Arginase II. Further: in the data most compounds retested in dose-response had high values. The format is functional. To be noted: 33.3 µM.

The target in assay [6] is T3, Proteasome subunit beta (Trypanosoma cruzi) (UniProt O96673).
T3 sequence (whole entry): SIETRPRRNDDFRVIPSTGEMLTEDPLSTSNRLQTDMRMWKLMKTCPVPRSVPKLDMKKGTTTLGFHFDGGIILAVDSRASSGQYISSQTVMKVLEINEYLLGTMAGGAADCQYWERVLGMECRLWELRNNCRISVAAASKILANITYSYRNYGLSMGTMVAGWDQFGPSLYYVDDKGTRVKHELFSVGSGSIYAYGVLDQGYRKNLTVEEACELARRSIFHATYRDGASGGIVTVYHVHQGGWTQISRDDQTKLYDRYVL
Kind of assay: Trypanosoma cruzi proteasome chymotrypsin-like activity (TcProtChymo) assay. Further: in the data most compounds retested in dose-response had high values. Type of assay: functional. As to conditions: 9.37 µM.

Another assay is filed under the species Homo sapiens. Kind of assay: To identify inhibition of the IFN signalling (Jak-Stat) pathway via expression of an eGFP reporter gene under the control of an IFN-stimulated response element (ISRE) containing MxA promoter. Type of assay: functional. To be noted: 30 µM. On the technique in general: In a reporter assay the amount or activity of a reporter protein is the signal.

The target in assay [7] is T4, Tyrosyl-tRNA synthetase, putative (Trypanosoma cruzi (strain CL Brener)) (UniProt Q4DSP6).
T4 sequence (whole entry): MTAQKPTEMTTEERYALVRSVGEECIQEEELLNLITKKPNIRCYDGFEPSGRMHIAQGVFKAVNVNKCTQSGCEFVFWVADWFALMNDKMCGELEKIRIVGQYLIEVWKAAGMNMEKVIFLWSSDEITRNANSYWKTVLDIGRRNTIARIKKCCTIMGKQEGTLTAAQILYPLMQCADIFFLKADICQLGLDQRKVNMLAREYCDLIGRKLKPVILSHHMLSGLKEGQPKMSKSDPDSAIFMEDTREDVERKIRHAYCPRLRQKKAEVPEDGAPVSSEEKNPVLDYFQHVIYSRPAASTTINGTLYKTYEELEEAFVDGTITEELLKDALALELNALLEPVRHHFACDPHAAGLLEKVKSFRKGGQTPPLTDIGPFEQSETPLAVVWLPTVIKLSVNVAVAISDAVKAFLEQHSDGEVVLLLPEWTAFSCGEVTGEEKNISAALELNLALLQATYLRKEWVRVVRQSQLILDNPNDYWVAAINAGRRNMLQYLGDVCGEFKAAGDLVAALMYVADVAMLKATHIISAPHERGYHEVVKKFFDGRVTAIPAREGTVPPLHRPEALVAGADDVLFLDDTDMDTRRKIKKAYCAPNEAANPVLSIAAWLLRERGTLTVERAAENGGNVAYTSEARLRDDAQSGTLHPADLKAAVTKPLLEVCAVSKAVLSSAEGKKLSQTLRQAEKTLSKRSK
Kind of assay: Trypanosoma cruzi tyrosyl tRNA synthetase (TcYRS) _High Tyrosine SOP. Further: in the data most compounds retested in dose-response had high values. Type of assay: functional. As to conditions: 30 µM.

The target of assay [8] is T4, Tyrosyl-tRNA synthetase, putative (Trypanosoma cruzi (strain CL Brener)). Kind of assay: Trypanosoma cruzi tyrosyl tRNA synthetase (TcYRS) SOP. The format is functional. To be noted: 30 µM.
Assay [9] has as its target Chromo domain-containing protein 1 (Saccharomyces cerevisiae (strain ATCC 204508 / S288c) (Baker's yeast)) (UniProt P32657). In words: ScCHD-1 Enzyme Inhibition Assay. Further: in the data most compounds retested in dose-response had high values. Type of assay: functional. As to conditions: 30 µM.

For some of these results: Results with a measured potency or affinity are listed apart.

Protein translocase subunit SecA (Escherichia coli (strain K12)), sequence (P10408 whole entry): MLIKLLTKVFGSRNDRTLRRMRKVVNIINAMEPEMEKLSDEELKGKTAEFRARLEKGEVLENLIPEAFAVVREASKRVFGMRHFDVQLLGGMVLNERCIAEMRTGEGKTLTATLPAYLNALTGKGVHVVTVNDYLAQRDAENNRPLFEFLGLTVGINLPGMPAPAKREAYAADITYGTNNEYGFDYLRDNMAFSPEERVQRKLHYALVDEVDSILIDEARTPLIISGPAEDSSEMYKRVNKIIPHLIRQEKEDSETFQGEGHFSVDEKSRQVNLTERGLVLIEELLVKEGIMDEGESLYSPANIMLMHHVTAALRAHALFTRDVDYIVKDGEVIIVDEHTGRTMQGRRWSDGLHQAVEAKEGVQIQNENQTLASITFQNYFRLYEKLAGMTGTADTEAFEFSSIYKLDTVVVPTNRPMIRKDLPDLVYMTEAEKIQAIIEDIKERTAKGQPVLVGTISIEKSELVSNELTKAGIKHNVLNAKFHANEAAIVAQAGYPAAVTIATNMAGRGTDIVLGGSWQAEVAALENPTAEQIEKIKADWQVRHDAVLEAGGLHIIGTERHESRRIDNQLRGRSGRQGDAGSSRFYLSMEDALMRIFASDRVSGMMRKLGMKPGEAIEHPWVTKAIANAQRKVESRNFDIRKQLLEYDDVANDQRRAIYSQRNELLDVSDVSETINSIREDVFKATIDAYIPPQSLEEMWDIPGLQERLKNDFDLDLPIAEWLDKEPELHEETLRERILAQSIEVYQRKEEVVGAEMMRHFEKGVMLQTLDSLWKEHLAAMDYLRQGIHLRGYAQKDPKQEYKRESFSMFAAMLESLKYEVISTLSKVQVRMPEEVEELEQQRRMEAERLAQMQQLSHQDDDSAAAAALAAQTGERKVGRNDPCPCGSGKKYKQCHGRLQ
Chromo domain-containing protein 1 (Saccharomyces cerevisiae (strain ATCC 204508 / S288c) (Baker's yeast)), sequence (P32657 whole entry, the tested form may be a part): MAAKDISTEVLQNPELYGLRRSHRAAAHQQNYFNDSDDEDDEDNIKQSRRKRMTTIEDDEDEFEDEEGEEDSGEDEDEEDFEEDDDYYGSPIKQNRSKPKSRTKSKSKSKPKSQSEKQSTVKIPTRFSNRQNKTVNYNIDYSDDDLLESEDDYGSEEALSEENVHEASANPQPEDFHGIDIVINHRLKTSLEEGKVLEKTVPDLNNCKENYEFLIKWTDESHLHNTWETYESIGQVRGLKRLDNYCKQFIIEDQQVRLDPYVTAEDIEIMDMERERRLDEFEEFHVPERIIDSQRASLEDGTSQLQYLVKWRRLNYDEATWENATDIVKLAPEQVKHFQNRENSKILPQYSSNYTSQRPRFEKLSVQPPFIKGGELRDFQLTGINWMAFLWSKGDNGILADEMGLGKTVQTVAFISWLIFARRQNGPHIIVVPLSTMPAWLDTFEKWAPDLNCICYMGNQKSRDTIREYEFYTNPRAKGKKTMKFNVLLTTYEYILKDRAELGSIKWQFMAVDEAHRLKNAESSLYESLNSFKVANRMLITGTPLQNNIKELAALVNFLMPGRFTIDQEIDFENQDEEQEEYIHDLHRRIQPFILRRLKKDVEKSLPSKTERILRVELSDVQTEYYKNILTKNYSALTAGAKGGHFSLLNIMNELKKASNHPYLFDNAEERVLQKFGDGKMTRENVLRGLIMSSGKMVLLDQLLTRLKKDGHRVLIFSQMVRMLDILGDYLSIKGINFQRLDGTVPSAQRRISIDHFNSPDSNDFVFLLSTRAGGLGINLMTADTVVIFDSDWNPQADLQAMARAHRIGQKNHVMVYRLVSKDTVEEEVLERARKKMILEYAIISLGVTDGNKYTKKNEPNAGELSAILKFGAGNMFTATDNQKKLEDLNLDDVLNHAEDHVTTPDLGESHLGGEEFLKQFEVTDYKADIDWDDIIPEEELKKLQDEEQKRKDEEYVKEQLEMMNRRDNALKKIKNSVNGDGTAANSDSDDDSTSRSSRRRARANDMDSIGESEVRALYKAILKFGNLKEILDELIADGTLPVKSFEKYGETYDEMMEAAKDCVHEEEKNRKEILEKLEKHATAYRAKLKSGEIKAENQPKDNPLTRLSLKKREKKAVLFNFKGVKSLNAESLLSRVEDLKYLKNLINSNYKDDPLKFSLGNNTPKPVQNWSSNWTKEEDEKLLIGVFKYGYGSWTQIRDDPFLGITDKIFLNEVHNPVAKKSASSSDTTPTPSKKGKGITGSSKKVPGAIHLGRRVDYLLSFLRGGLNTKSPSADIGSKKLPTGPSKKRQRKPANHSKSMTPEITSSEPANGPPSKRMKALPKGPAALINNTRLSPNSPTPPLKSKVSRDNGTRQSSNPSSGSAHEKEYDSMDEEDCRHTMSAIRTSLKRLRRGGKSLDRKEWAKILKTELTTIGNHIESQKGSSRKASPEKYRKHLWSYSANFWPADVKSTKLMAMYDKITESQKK
Sialic acid-binding Ig-like lectin 9 (Homo sapiens), sequence (Q9Y336 whole entry): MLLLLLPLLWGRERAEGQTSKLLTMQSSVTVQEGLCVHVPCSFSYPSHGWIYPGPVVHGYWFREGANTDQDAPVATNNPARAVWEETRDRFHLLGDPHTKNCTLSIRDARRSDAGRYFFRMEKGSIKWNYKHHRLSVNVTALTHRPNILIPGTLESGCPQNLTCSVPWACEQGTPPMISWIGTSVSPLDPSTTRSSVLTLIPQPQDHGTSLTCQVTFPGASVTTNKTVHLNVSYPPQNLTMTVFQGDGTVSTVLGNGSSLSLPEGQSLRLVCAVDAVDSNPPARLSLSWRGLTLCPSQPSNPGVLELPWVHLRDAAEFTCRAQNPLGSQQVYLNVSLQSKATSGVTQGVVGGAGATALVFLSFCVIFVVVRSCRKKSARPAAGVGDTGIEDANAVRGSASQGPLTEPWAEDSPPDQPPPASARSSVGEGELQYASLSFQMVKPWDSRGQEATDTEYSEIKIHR

Take `CCn1nc(C(C)C)cc1C(=O)NCCCOC`: the Percent Effect was -2.71% in [1]; 6.94% in assay [2]; 0.234% in assay [3]; -3.62% in [4]; 6.51% in the assay on Trypanosoma cruzi; -1.77% in assay [5]. Further, the Percent Effect in assay [6] is 14.7%; in the assay filed under Homo sapiens it was -30.8%; in [7], 4.21%; in assay [8] it was 12.8%; in assay [9], -4.31%.
`COc1ccc(C2CCCCCN2S(=O)(=O)N(C)C)cc1` (stereo unspecified): the Percent Effect was -0.837% in [1]; 12.5% in [2]; -11.6% in assay [3]; 10.4% in assay [4]; -0.291% with Trypanosoma cruzi; 18.1% in assay [5]. The Percent Effect in assay [6] was 12.5%; in the assay listed under Homo sapiens it was 6.25%; in assay [7], 2.1%; in assay [8], 5.13%; in assay [9] it was -3.74%.
Turning to `O=c1cc2c(nn1CN1CCN(c3ccccc3)CC1)CCC2`, the Percent Effect in [1] is -2.18%; in [2], 12%; in assay [3] it was -4.49%; in assay [4] it was 2.85%; in the assay with Trypanosoma cruzi, 0%; in assay [5], -1.23%. The Percent Effect is 15% in assay [6]; 11.5% in the assay filed under Homo sapiens; 6.35% in assay [7]; 15.4% in [8]; -9.54% in [9].
For `CCN(CCNC(=O)c1ccccc1OCCOC)C1CC1`, the Percent Effect is -1.14% in assay [1]; 21.5% in assay [2]; -0.982% in assay [3]; -8.11% in [4]; 0.513% with Trypanosoma cruzi; -4.52% in assay [5]. The Percent Effect in assay [6] is 17%; in the assay filed under Homo sapiens, 14.4%; in assay [7], 3.12%; in assay [8], 17.7%; in [9], -34.3%.
Take `Cc1cc(CN(C)C(=O)C2CCCN(C(=O)c3ccc(Cl)cc3)C2)no1` (stereo unspecified): the Percent Effect in [1] was -4.75%; in assay [2] it was -39%; in [3], 3.47%; in [4], 5.71%; in the assay with Trypanosoma cruzi, -0.885%; in assay [5], -20.7%. Further, the Percent Effect in [6] is 11.7%; in the assay filed under Homo sapiens, 0.275%; in assay [7], 2.15%; in assay [8] it was 11.1%; in [9], -7.95%.
Take `COCC(=O)NCc1cc(=O)n2c(n1)CN(CC1CCOC1)CCC2` (stereo unspecified): the Percent Effect in [1] was 0.158%; in assay [2] it was 13.5%; in assay [3], 2.63%; in assay [4], -10.2%; in the assay with Trypanosoma cruzi, 0.0978%; in assay [5] it was -2.23%. Moreover, the Percent Effect in assay [6] is 8.12%; in the assay listed under Homo sapiens, 8.83%; in assay [7], -1.08%; in [8], 12.8%; in assay [9] it was -2.53%.
As to `COCCOc1ccc(NC(=O)C2CCCN(C(N)=O)C2)cn1` (stereo unspecified), the Percent Effect in assay [1] is -4.58%; in assay [2], 7.59%; in [3], 0.0742%; in [4], 4.56%; in the assay with Trypanosoma cruzi, -6.33%; in assay [5] it was 1.52%. Also, the Percent Effect was 5.82% in assay [6]; 22.6% in the assay listed under Homo sapiens; -0.493% in assay [7]; -1.27% in [8]; -5.42% in assay [9].
As for `COc1ccccc1CNC(=O)C1=NN(c2ccc(C)cc2)C(=O)CN1`, the Percent Effect in assay [1] was -2.03%; in assay [2], 13.5%; in [3], -0.556%; in [4], 34.6%; with Trypanosoma cruzi it was -3.62%; in assay [5], -0.248%. Also, the Percent Effect was 15.2% in assay [6]; 98.2% in the assay listed under Homo sapiens; -6.45% in [7]; -3.7% in assay [8]; -2.26% in assay [9].
For `CC(C)Sc1nnc(CCNC(=O)OC(C)(C)C)o1`, the Percent Effect in [1] was 1.34%; in [2], 4%; in assay [3], -0.0572%; in [4] it was 0.92%; in the assay on Trypanosoma cruzi, -8.45%; in assay [5] it was 0.176%. In addition, the Percent Effect in [6] was 12.2%; in the assay listed under Homo sapiens, 32.6%; in [7], -2.12%; in assay [8], -12.8%; in [9] it was -10.5%.
`CNc1cncc(C2CCCN(S(C)(=O)=O)C2)n1` (stereo unspecified): the Percent Effect in assay [1] is -1.57%; in assay [2] it was -1.35%; in assay [3], 13.3%; in assay [4], 2.54%; with Trypanosoma cruzi, -6.92%; in assay [5] it was 3.48%. Besides, the Percent Effect was 17% in [6]; 23.6% in the assay listed under Homo sapiens; 1.07% in assay [7]; 6.49% in assay [8]; -15.8% in assay [9].
With `O=C(NCC1CCOC1)c1cc(-c2cccc(Cl)c2)on1` (stereo unspecified), the Percent Effect was -3.92% in assay [1]; 18.2% in [2]; 1.45% in assay [3]; 3.45% in assay [4]; 0% with Trypanosoma cruzi; 4.27% in assay [5]. In addition, the Percent Effect in [6] is 16.7%; in the assay listed under Homo sapiens, 14.6%; in assay [7], 5.83%; in [8] it was 14.6%; in [9] it was -5.69%.
